Beta apoptosis – beta cell apoptosis inhibition; INS-1E cytokine-induced death, ATP luminescence, 48 h; percent of positive-control rescue, neutral wells zero; 300,000 compounds, 0.8% hits; protection from apoptosis, % (test concentration not listed);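 active = Every replicate reaches about 75%, or at least half do and their mean reaches it too, limit read from the data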;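 also: 0% = cytokine-treated negative control wells and 100% = positive control rescue; higher means more ATP so stronger rescue from cytokine killing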
CSC inhib – cancer stem cell inhibition; cancer stem cell-like cells viability, luminescence; 300,000 compounds, 1.1% hits; inhibition, % at 7.5 µM; AID 2717; in the data active = inhibition above about 75%; tested in HMLE shEcad cells
Jurkat NFkB inh – inhibitors of the PMA/ionomycin-induced NF-kB reporter in Jurkat cells; PMA/ionomycin-induced NF-kB luciferase reporter, luminescence; inhibition, % at 4 µM; 330,000 compounds, 0.53% hits; in the data active = inhibition above about 50%
697 NFkB inh – lowers PMA/ionomycin-induced NF-kB signal in 697 B cells; 697 B-cell NF-kB luciferase reporter, 16 h; inhibition, % at 4 µM; 330,000 compounds, 0.33% hits; in the data active = inhibition above about 35%
Gli-Sufu antag – antagonists of Gli-Sufu signaling; Sufu-KO-LIGHT fibroblasts, Gli luciferase reporter luminescence; inhibition, % at 5 µM; 340,000 compounds, 0.74% hits;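 active = inhibition above about 55%, limit read from the data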;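 also: 0% = DMSO-treated cells and 100% = wells with medium but no cells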
Mdm2 MdmX PPI – inhibitors of human Mdm2/MdmX interaction; O15151+Q00987; SaOS-2 split-luciferase Mdm2/MdmX complementation, luminescence; inhibition, % at 8 µM; 330,000 compounds, 3% hits;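 active = inhibition of at least 50% at 8 µM in the primary screen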
697 NFkB conf – inhibitors of the PMA/ionomycin-induced NF-kB reporter in 697 B cells, retest; shares compounds with 697 NFkB inh; 697 B-cell NF-kB luciferase, 16 h; inhibition, % at 4 µM; 2,000 compounds, 35% hits; in the data active = inhibition mostly above about 28%, no sharp cut-off; inactive = mostly below about 22%
* hit, by the source's call; . = not tested or not shown. Only some compounds are listed: those with a hit (about 4.5% of all), similar ones and a draw of the others.

SMILES	Beta apoptosis	CSC inhib	Jurkat NFkB inh	697 NFkB inh	Gli-Sufu antag	Mdm2 MdmX PPI	697 NFkB conf
COc1ccc(-c2cc3cc(F)ccc3cn2)cc1	-3	-11	-6	-255	-118	-144	-263
CC(=O)NC12CC3CC(C1)CC(C(=O)N(C)Cc1cccc(Cl)c1Cl)(C3)C2	1	2	1	-1	4	-6	.
COc1ccc(N2C(=O)N3[C@H](c4ccc(Br)cc4)[C@@H]4C(=O)N(C(C)(C)C)C(=O)[C@@H]4[C@]3(Cc3ccccc3)C2=O)cc1	-1	-3	-7	-1	13	29	.
O=C(OCC(O)CO)c1ccccc1Nc1ccnc2cc(Cl)ccc12 (stereo not drawn)	-12	-6	-4	41*	5	31	7
CCc1[nH]nc2c1C(c1ccc(Br)s1)C(C#N)=C(N)O2 (stereo not drawn)	-10	21	9	43*	19	40	23
COc1cccc(CNC(=O)CCNS(=O)(=O)c2ccc(C)cc2)c1	-6	-13	0	1	-9	8	.
O=C(COC(=O)c1cncc(Br)c1)NCC12CC3CC(CC(C3)C1)C2	.	.	6	1	18	22	.
COc1cc(OC)c(NS(=O)(=O)c2cc3[nH]c(=O)c(=O)[nH]c3cc2C)cc1Cl	-2	-7	-9	-6	-18	-4	.
COc1ccc(-c2ccc(N(C)C)cc2)cc1[C@H]1[C@@H]2C=CCC[C@@]2(C)C(=O)N1Cc1ccccc1	4	49	6	17	4	37	.
Cc1cc(C)n(CCNC(=O)c2ccc3c(c2)OCO3)n1	0	-15	18	-6	-5	12	.
CNC(=S)N/N=C/c1cn(CCOc2ccccc2OC)c2ccccc12	-1	28	-13	35*	21	40	15
O=C(Nc1ncc([N+](=O)[O-])s1)c1ccco1	22	-9	-54	-182	-40	6	.
Cc1cc(NC(=O)c2cccc(COc3ccc(Br)cc3)c2)no1	.	20	-21	56*	-139	-50	12
O=C(O)C1=C(C(=O)Nc2cc(C(F)(F)F)ccc2Cl)CCCC1	1	14	-3	37*	-10	0	6
COc1cc(C(=O)NC2CCCc3ccccc32)cc(OC)c1C (stereo not drawn)	.	-1	14	5	-3	24	.
Cc1ccc(C)c(NC(=O)Cn2cc(C(=O)C3CC3)c3ccccc32)c1	-2	0	3	-6	16	19	.
Cc1ccccc1NC(=O)CSc1nc2c(c(-c3ccco3)c1C#N)CCCC2	-4	-9	-11	9	7	5	.
O=c1cc(Nc2ccc3c(c2)OCCO3)[nH]c(=O)n1-c1ccc(Cl)cc1	0	2	-3	38*	-24	26	24
Cc1nn(Cc2ccc(Cl)cc2Cl)c(C)c1NC(=O)c1sc2ccccc2c1Cl	-2	7	-2	-1	-4	28	.
COc1ccc(-c2[nH]nc3oc(=O)cc(C)c23)cc1	4	3	4	35*	4	-10	7
COCCN1C(=O)/C(=C/c2ccc(Oc3ccc([N+](=O)[O-])cn3)c(OC)c2)SC1=Nc1ccccc1	6	3	30	50*	6	19	24
Cc1nc(Nc2c(Cl)cccc2Cl)sc1C(=O)Nc1ccccc1	0	.	6	37*	0	24	36*
COc1ccccc1C(=O)NCCC(=O)NNC(=O)Cn1ccc(C(F)(F)F)n1	-2	-15	1	-12	-3	8	.
Cc1cc(OC(=O)c2ccccc2C(F)(F)F)c([N+](=O)[O-])c(=O)[nH]1	-3	-10	-2	7	.	11	.
COc1cc(CC(=O)N2CCN(C(=O)C3CCCO3)CC2)cc(OC)c1OC (stereo not drawn)	-6	6	-4	5	0	1	.
SMILES	Beta apoptosis	CSC inhib	Jurkat NFkB inh	697 NFkB inh	Gli-Sufu antag	Mdm2 MdmX PPI	697 NFkB conf
Cc1ccc(/C=C/C(=O)Nc2ncc(C)s2)o1	-3	7	-36	-1	-96	-72	.
CCN(CC(=O)Nc1c(F)cccc1F)C(=O)C1(c2ccccc2)CC1	7	-8	7	50*	11	1	19*
Cc1ccc(C(=O)NC(=S)Nc2ccc(-c3cc4ccccc4oc3=O)cc2)c(C)c1	-4	-13	10	36*	4	22	9
Cc1nn(C)cc1CN1CCC(CO)(CCOc2ccccc2)CC1	-1	-5	-3	43*	5	26	11
COc1ccc(S(=O)(=O)N2CCC(C(=O)Oc3ccc(C)cc3)CC2)cc1OC	-4	10	-7	-29	-9	-3	.
CC(C)[C@H](NC(=O)N1c2ccccc2NC(=O)[C@@H]1C(C)C)C(=O)N1CCC[C@H]1C(=O)O	-8	-17	-5	14	-1	10	.
Cc1ccn2c(=O)nc(SCC(=O)N3CCCCC3)nc2c1	.	-8	-8	3	-13	17	.
CC(C)(C)c1ccc(C(=O)NCCOc2ccccc2)cc1	-4	-1	-112	-325	42	43	-281
C(=C\c1nc2ccccc2[nH]1)/c1ccccc1	52	82*	-104	-442	-141	-27	-296
COc1ccc(CNC(=O)Cc2nn(C)c(=O)c3ccccc23)cc1	26	-3	20	-19	50	25	.
O=C1CCC(c2ccc3c(c2)CCC3)=NN1	1	-8	-8	-5	5	14	.
CCOC(=O)c1c(NC(=O)COC(=O)Cc2n[nH]c(=O)c3ccccc23)sc(C(=O)NC)c1C	3	-4	0	7	-1	-16	.
COCCn1c(-c2ccc(Cl)cc2Cl)nc2c(c(=O)c3ccccc3n2C)c1=O	-16	-6	25	41*	17	30	14
O=C1CCN(Cc2ccc(O)cc2)CCN1CCO	-6	10	3	13	33	2	.
COC(=O)CC(NC(=S)NC(=O)c1ccccc1)c1ccc(Br)cc1 (stereo not drawn)	3	8	5	10	6	16	.
O=C(Cc1cccc2ccccc12)Nc1ccc(-c2cc3ccccc3oc2=O)cc1	-3	5	9	72*	5	46	50*
Cc1cccc(N/N=C/c2ccncc2)c1	-2	16	-37	-32	2	-30	.
Cc1nn(C)c(C)c1CN(C)C(=O)c1cnn2c1NC(c1ccccc1)CC2C(F)(F)F (stereo not drawn)	31	-13	14	39*	20	5	27
Cc1ccc2cc(CN(CC3CCCO3)S(=O)(=O)c3c(C)ccc4nsnc34)c(=O)[nH]c2c1 (stereo not drawn)	-1	2	8	7	2	19	.
O=C(Nc1ccc(S(=O)(=O)Nc2ncccn2)cc1)C1CC(=O)N(c2ccc(Cl)cc2)C1 (stereo not drawn)	-5	-18	13	7	-2	-4	.

Assay outcomes deposited in PubChem BioAssay by several laboratories.
